A short description of test [1]: ATG_DR4_LXR_CIS: Attagene CIS-FACTORIAL HepG2 Assay for human Liver X Receptor (LXR), DR4 submotif (AID 2282929). To be noted: HepG2 Attagene DR4 cis-reporter, mRNA transcription; actives raise or lower the signal. A digest of the protocol:
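DR4 cis-reporter in HepG2, 24 h exposure. Detection: RT-PCR, 6-FAM labelling, CE fragment analysis. Endpoint fitted bidirectionally, DMSO = baseline.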

The target in test [2] is Aryl hydrocarbon receptor (Homo sapiens) (UniProt P35869). Nature of the test: ATG_Ahr_CIS: Attagene CIS-FACTORIAL HepG2 Assay for human Aryl Hydrocarbon Receptor (Ahr) (AID 2282930). To be noted: HepG2 AhR cis-factorial reporter transcription; actives raise or lower the signal. In a few lines: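 HepG2 cells transiently transfected with cis-element-driven multiplexed reporter transcription units; endogenous transcription factor activity measured as reporter mRNA 24 h after dosing. RT-PCR, 6-FAM labelling, HpaI digestion, capillary electrophoresis; bidirectional fitting versus DMSO baseline.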
Chain of Aryl hydrocarbon receptor (Homo sapiens) (P35869 whole entry, looked up): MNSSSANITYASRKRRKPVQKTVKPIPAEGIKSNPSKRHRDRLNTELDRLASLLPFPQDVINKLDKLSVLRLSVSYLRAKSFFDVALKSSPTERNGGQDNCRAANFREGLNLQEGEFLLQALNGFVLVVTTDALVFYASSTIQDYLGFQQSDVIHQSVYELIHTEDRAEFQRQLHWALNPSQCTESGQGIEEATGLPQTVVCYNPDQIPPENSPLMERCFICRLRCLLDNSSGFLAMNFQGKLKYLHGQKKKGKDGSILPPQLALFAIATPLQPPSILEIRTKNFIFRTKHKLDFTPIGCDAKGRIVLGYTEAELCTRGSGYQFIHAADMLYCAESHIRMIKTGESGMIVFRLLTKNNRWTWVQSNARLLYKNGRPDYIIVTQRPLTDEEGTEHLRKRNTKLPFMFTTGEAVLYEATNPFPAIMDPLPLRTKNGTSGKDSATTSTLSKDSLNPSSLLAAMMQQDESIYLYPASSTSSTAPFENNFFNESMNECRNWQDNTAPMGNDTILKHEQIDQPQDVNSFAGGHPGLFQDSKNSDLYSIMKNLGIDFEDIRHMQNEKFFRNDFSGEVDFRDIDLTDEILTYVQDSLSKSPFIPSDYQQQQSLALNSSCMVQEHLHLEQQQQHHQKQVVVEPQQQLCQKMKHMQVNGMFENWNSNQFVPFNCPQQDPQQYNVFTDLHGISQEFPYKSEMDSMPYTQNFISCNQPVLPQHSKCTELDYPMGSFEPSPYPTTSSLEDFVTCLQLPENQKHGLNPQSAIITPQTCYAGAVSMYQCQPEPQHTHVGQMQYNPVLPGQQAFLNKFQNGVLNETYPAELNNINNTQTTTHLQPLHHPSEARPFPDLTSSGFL

The nature of test [3]: ATG_AP_1_CIS: Attagene CIS-FACTORIAL HepG2 Assay for human Activator Protein 1 (AP-1) (AID 2282931). To be noted: HepG2 Attagene cis-factorial AP-1 reporter mRNA; actives raise or lower the signal. A digest of the protocol:
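Cis-regulated reporter units transiently expressed in HepG2 report endogenous transcription-factor activity. Signal: reporter mRNA at 24 h, via RT-PCR and fluorescent capillary electrophoresis. Endpoint derived by bidirectional fitting, DMSO as negative control.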

A short description of test [4]: ATG_AP_2_CIS: Attagene CIS-FACTORIAL HepG2 Assay for human Activator Protein 2 (AP-2) (AID 2282932). Particulars: HepG2 AP-2 cis-reporter, Attagene transcription factor profiling; actives raise or lower the signal. In a few lines: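 Cells (HepG2) transfected with promoter-driven reporter constructs, treated 24 h. Total RNA reverse-transcribed, reporter cDNA PCR-amplified, FAM-labelled by primer extension, digested, resolved by capillary electrophoresis. Activity fitted both directions versus DMSO.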

The nature of test [5]: ATG_BRE_CIS: Attagene CIS-FACTORIAL HepG2 Assay for human Bone Morphogenetic Protein (BMP) Response Element (BRE) (AID 2282933). To be noted: HepG2 BMP response element reporter, Attagene transcription factor profiling; actives raise or lower the signal. In a few lines: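 A HepG2 multiplex reporter system measured inducible reporter mRNA 24 h post-dosing. Detection: RT-PCR, 6-FAM primer extension, HpaI digestion, capillary electrophoresis. Activity fitted bidirectionally relative to DMSO.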

Test [6] deals with Retinoic acid receptor alpha (Homo sapiens) (UniProt P10276). The test is described as follows: ATG_DR5_RAR_CIS: Attagene CIS-FACTORIAL HepG2 Assay for human Retinoic Acid Receptor Alpha (RARE), DR5 submotif (AID 2282934). Particulars: HepG2 Attagene cis-factorial RARE DR5 reporter, mRNA; actives raise or lower the signal. In a few lines:
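HepG2 cells transiently transfected with multiplexed reporter units under cis (DR5 RARE) promoters, so endogenous transcription factor activity is measured. After 24 h compound exposure, reporter mRNA is quantified by RT-PCR with fluorescent labelling and capillary electrophoresis; bidirectional fitting versus DMSO.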

Test [7] addresses Transcription factor E2F1 (Homo sapiens) (UniProt Q01094). Nature of the test: ATG_E2F_CIS: Attagene CIS-FACTORIAL HepG2 Assay for human E2F Transcription Factor 1 (AID 2282935). To be noted: HepG2 Attagene cis-reporter, E2F reporter RNA transcripts; actives raise or lower the signal. A digest of the protocol:
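First, HepG2 cells were transfected with reporter transcription units. Next, they were dosed for 24 h. Then RNA was isolated, converted to cDNA, PCR-amplified, FAM-labeled, HpaI-digested and analyzed by capillary electrophoresis.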

Test [8] can be described thus: ATG_E_Box_CIS: Attagene CIS-FACTORIAL HepG2 Assay for human Enhancer Box (E-box) (AID 2282936). To be noted: HepG2 E-box cis-reporter transcription, actives raise or lower the signal. A digest of the protocol:
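Endogenous transcription factor activity was sensed in human HepG2 liver cells through transfected cis-promoter reporter units. After 24 h of dosing, total RNA was reverse-transcribed and reporter cDNA resolved by capillary electrophoresis.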

A short description of test [9]: ATG_EGR_CIS: Attagene CIS-FACTORIAL HepG2 Assay for human Early Growth Response 1 (EGR1) (AID 2282938). To be noted: HepG2 Attagene CIS-FACTORIAL EGR reporter mRNA; actives raise or lower the signal. A digest of the protocol: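 Endpoint derived by bidirectional fitting versus DMSO vehicle. Method: cis-promoter reporter units transfected into HepG2, 24 h dosing, RNA isolation, RT-PCR with 6-FAM primer extension and HpaI digestion, then capillary electrophoresis fluorescence detection.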

Test [10] in a line: ATG_M_19_CIS: Attagene CIS-FACTORIAL HepG2 Assay for M19 Transcription Factor (Internal Marker) (AID 2282939). Particulars: HepG2 Attagene CIS-FACTORIAL M19 internal marker reporter; actives raise or lower the signal. In a few lines: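 Chemical-treated HepG2 (24 h) with MRTU constructs; reporter transcripts detected by fluorescent RT-PCR fragment analysis on capillary electrophoresis. Internal background marker, DMSO as baseline.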

Test [11] is described as follows: ATG_ERE_CIS: Attagene CIS-FACTORIAL HepG2 Assay for Estrogen Response Element (ERE) (AID 2282940). Particulars: HepG2 ERE cis-reporter, Attagene RNA transcript; actives raise or lower the signal. In a few lines: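 Human liver cells (HepG2) bearing transiently transfected, promoter-regulated reporter units were exposed 24 h. Reporter mRNA induction was detected by capillary electrophoresis of labelled RT-PCR products and fitted bidirectionally to DMSO.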

Test [12] in a line: ATG_Ets_CIS: Attagene CIS-FACTORIAL HepG2 Assay for human Erythroblast Transformation Specific (ETS) (AID 2282941). Particulars: HepG2 ETS cis-reporter transcription, actives raise or lower the signal. A digest of the protocol:
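RT-PCR/capillary electrophoresis fluorescence read-out of reporter mRNA; HepG2 transient multi-reporter transfection; 24 h compound exposure; gain or loss of signal fitted bidirectionally relative to DMSO.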

Test [13] is described as follows: ATG_FoxO_CIS: Attagene CIS-FACTORIAL HepG2 Assay for human Forkhead box O (FoxO) (AID 2282943). To be noted: HepG2 Attagene cis-reporter, FoxO element, mRNA; actives raise or lower the signal. In a few lines: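 HepG2 cells transiently transfected with cis-promoter-driven multiple reporter transcription units; 24 h after chemical dosing, reporter mRNA quantified by RT-PCR, fluorescent primer extension, HpaI digestion and capillary electrophoresis. Bidirectional fitting versus DMSO baseline.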

The nature of test [14]: ATG_GATA_CIS: Attagene CIS-FACTORIAL HepG2 Assay for human GATA Binding Protein (AID 2282944). Particulars: HepG2 GATA cis-element reporter, Attagene multiplex mRNA; actives raise or lower the signal. A digest of the protocol: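 Transfected cis-reporter HepG2 cells were treated with chemicals for 24 hours. Total RNA was then converted to cDNA, amplified with reporter-specific primers and analysed by fluorescent capillary electrophoresis, using DMSO-treated wells as baseline.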

Test [15] can be described thus: ATG_GLI_CIS: Attagene CIS-FACTORIAL HepG2 Assay for human Zinc Finger Protein GLI1 (AID 2282945). To be noted: HepG2, Attagene cis-factorial reporter mRNA, GLI element; actives raise or lower the signal. In a few lines:
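HepG2 cells transiently transfected with cis-promoter multiplexed reporter units report endogenous transcription factor activity. After 24 h chemical exposure, reporter mRNA was quantified by RT-PCR, 6-FAM labelling, HpaI digestion and capillary electrophoresis, with bidirectional fitting against DMSO.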

A short description of test [16]: ATG_ISRE_CIS: Attagene CIS-FACTORIAL HepG2 Assay for human Interferon Regulatory Factor 1 (IRF1) binding to an Interferon-Stimulated Response Element (ISRE) (AID 2282948). To be noted: HepG2 ISRE cis-reporter (Attagene), mRNA transcription readout; actives raise or lower the signal. In a few lines: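 Read-out: fluorescent RT-PCR products resolved by capillary electrophoresis, reporting endogenous transcription factor activity via ISRE-driven reporter mRNA in transfected HepG2 cells dosed for 24 h; gain or loss fitted relative to DMSO.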

In test [17] the target is Hepatocyte nuclear factor 3-beta (Homo sapiens) (UniProt Q9Y261). The test is described as follows: ATG_FoxA2_CIS: Attagene CIS-FACTORIAL HepG2 Assay for human Forkhead box A2 (FOXA2) (AID 2282942). Particulars: HepG2 cis-reporter transcription factor activity, 24 h; actives raise or lower the signal. In a few lines: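 Measured: reporter mRNA induction or loss in HepG2 transiently carrying multiple cis-regulated reporter units, 24 h after dosing. Quantified by RT-PCR plus capillary electrophoresis, normalised to DMSO.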
Chain of Hepatocyte nuclear factor 3-beta (Homo sapiens) (Q9Y261 whole entry, looked up): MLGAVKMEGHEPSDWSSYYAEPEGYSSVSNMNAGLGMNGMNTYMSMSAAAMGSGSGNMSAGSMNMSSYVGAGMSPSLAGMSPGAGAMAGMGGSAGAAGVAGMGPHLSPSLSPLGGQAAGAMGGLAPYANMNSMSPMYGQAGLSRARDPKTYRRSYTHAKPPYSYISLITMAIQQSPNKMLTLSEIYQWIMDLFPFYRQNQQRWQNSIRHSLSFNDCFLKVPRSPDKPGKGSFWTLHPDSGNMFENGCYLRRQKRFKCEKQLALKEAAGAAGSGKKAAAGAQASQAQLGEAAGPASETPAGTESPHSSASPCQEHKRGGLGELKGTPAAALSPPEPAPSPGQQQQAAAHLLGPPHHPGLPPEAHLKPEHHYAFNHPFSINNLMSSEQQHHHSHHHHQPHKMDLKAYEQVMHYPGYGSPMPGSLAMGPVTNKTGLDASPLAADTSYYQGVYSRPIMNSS

Test [18] deals with Bile acid receptor (Homo sapiens) (UniProt Q96RI1). The test is described as follows: ATG_IR1_CIS: Attagene CIS-FACTORIAL HepG2 Assay for human Nuclear Receptor Subfamily 1 Group H Member 4 (NR1H4), IR1 submotif (AID 2282946). To be noted: IR1 reporter transcription, actives raise or lower the signal. A digest of the protocol: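 Readout: reporter transcript levels by RT-PCR with fluorescent capillary electrophoresis, from HepG2 cells transiently transfected with multiplexed cis-regulated reporters and dosed 24 h. Gain- or loss-of-signal fitted versus DMSO negative control.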
Chain of Bile acid receptor (Homo sapiens) (Q96RI1 whole entry, looked up): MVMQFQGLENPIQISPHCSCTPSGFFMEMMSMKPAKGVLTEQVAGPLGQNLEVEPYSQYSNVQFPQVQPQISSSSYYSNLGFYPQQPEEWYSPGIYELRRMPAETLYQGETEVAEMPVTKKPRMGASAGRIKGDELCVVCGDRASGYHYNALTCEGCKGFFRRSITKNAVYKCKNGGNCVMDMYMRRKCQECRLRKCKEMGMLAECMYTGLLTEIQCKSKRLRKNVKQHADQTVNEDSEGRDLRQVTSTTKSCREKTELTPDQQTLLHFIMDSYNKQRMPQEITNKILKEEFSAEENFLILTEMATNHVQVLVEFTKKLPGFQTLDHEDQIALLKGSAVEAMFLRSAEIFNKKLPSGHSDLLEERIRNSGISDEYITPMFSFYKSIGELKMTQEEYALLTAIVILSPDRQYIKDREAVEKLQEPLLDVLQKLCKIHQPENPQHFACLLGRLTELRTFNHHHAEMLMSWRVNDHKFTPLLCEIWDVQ

The nature of test [19]: ATG_GRE_CIS: Attagene CIS-FACTORIAL HepG2 Assay for human Glucocorticoid Response Elements (GRE) (AID 2282947). Particulars: HepG2 GRE cis-reporter, Attagene multiplex mRNA; actives raise or lower the signal. A digest of the protocol: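 Cells (HepG2) bearing transfected cis-promoter reporter transcription units were treated with chemical for 24 hours. Reporter mRNA was measured via RT-PCR with capillary electrophoresis, and activity was fitted in both directions relative to DMSO.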

Test [20] is described as follows: ATG_M_61_CIS: Attagene CIS-FACTORIAL HepG2 Assay for M61 Transcription Factor (Internal Marker) (AID 2282937). Particulars: HepG2 Attagene CIS-FACTORIAL M61 internal marker reporter; actives raise or lower the signal. In a few lines: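 Background-control endpoint: HepG2 cells with cis-regulated reporter constructs, 24 h exposure, reporter mRNA detected via fluorescent primer extension and capillary electrophoresis; values from bidirectional fitting with DMSO baseline.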

Structures are written as SMILES. Activity calls are given as the source filed them. The calls were made as follows: active = hit-call score of the fitted dose curve at least 0.9, where 1 is the maximum; inactive = score below 0.9.

Chain of Transcription factor E2F1 (Homo sapiens) (Q01094 whole entry, looked up): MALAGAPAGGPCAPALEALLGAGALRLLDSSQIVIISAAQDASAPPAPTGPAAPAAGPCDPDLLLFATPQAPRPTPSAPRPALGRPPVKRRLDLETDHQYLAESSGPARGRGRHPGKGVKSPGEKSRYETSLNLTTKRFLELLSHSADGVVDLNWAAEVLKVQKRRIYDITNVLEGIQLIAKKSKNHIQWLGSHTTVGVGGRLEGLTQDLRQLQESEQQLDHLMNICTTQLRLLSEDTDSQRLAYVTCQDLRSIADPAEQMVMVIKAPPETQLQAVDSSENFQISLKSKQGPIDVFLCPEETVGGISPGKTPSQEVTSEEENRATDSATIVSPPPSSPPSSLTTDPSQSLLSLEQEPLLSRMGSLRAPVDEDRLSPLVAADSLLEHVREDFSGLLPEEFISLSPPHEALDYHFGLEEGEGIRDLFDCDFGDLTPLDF
Chain of Retinoic acid receptor alpha (Homo sapiens) (P10276 whole entry, looked up): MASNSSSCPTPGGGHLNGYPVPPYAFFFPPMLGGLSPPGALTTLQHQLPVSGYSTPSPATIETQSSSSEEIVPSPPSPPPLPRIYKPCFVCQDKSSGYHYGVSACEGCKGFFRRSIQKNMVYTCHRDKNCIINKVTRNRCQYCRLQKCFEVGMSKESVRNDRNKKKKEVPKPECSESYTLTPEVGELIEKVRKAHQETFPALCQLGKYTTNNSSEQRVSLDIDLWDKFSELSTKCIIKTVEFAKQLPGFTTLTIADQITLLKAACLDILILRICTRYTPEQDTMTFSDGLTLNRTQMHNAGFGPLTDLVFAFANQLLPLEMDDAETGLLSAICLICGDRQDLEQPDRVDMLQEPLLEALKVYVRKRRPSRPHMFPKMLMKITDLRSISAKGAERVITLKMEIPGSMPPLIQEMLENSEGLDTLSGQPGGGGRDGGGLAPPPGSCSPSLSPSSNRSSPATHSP

Take `CCOP(=O)(OCC)SCCSCC`: the result in test [1], in test [2], in test [3], in test [4], in test [5] and in [6] was inactive. The outcome in test [7], in test [8], in test [9], in [10], in [11] and in test [12] was inactive. The outcome in test [13], in [14], in test [15] and in [16] was inactive.
As to `CN(CCCC(O)c1cccnc1)N=O` (configuration not stated), the outcome in test [1], in [2], in test [3], in test [4], in test [5] and in test [6] was inactive. The outcome in [7], in test [8], in [9], in test [10], in [11] and in test [12] was inactive. Moreover, the compound was called inactive in test [17], in test [13], in test [14], in test [15], in test [18] and in [16].
With `C=CCOC(F)(C(F)(F)F)C(F)(F)F`, the outcome in test [1], in test [2], in [3], in test [4], in test [5] and in test [6] was inactive. In addition, the outcome in [7], in test [8], in [9], in [10], in [17] and in test [13] was inactive. For the same compound, the call in test [14], in test [15], in test [18], in [19] and in test [16] was inactive.
`O=C(N[C@H]1CN2CCC1CC2)c1ccc2c(c1)OCCO2`: the call in [1], in [2], in test [3], in test [4], in [5] and in [6] was inactive. In addition, the compound was called inactive in test [7], in [20], in test [10], in test [12], in test [17] and in test [13]. Also, the result in test [14], in test [15] and in test [16] was inactive. Besides, the concentration at half-maximal activity (AC50) in [8] was 72.7 µM (active).

By AC50 is commonly meant the concentration at which the activity in the assay is half-maximal.

For the origin of these results see PubChem BioAssay (EPA / NIEHS).
